For test [1], the target named is Cytochrome P450 1A2 (Homo sapiens) (UniProt P05177). As to the kind of experiment: p450-cyp1a2 (AID 410; calls by dose curve; also: potency is read from the fitted curve at half-maximal effect;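 as to activity change, negative = inhibition: -100% = full effect of reference inhibitor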). Put shortly: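 20nM CYP1A2, 100uM Luciferin-ME (=Km), 100mM KPO4; cpd 10 min RT; +NADPH regen, 60 min RT; stop/detect 20 min; luminescence. Normalized to furafylline 57 uM = full inhibition.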
The target in test [2] is Glucocorticoid receptor (Homo sapiens) (UniProt P04150). Put plainly: GR-GFP Redistribution (AID 450;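 active = compounds whose dose series gives a full or clear partial fitted curve of increased nuclear translocation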; also: potency is read from the fitted curve at half-maximal effect). The following applies: U2OS GR-GFP nuclear translocation, laser cytometry, 2 h.
Test [3] has the same target. As to the kind of experiment: GR-EFC Redistribution (AID 451; calls by dose curve; also: potency is read from the fitted curve at half-maximal effect). The conditions noted are these: CHO-K1 GR-EFC translocation, beta-gal luminescence, 2 h. Put shortly:
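Translocation of GR-ED fusion to nuclear EA restores b-gal, read by luminescence after 1 h room-temperature detection. Engineered CHO-K1 biosensor cells, 1,000/well, exposed 2 h at 37 C to titrations up to 46 uM final.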

In test [4] the target is Mitogen-activated protein kinase 10 (Mus musculus) (UniProt Q61831). Put plainly: JNK3 AlphaScreen Assay (AID 530; active = well fitted curve in either direction with a large enough effect, not every such curve was filed as active;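 also: kinase came from lysate of stimulated human HepG2 cells; signal reports phosphorylation of biotinylated GST-cJun 1-79 at Ser73 with 10 µM ATP; % is scaled to controls: 0 for no effect and ±100 for the full control effect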). Put shortly:
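Kinase buffer: 20 mM Tris-HCl pH 7.6, 10 mM MgCl2, 1 mM DTT, 0.1 mM Na3VO4, 0.01% Tween-20; ATP 10 uM. Substrate biotin-GST-cJun(1-79), enzyme from activated HepG2 lysates. Detection by Ser73 phospho-antibody AlphaScreen.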

The nature of test [5]: qHTS Assay for Lipid Storage Modulators (AID 1519; calls by dose curve). The conditions noted are these: Drosophila S3 cells, BODIPY lipid droplet/cell ratio, laser cytometry, cells loaded with oleic acid; for activity change, negative = inhibition: at 57.5 µM (top of the series). Put shortly: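 Cells seeded at 5,000 per well were treated with compounds over a concentration series and loaded with oleic acid (400 uM, as added). Lipid droplet fluorescence (488 nm excitation, 500-530 nm channel) was read by laser-scanning cytometry and normalized to 20 uM Triacsin C.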

The target of test [6] is DNA dC->dU-editing enzyme APOBEC-3G (Homo sapiens) (UniProt Q9HC16). Put plainly: qHTS for inhibitors of Vif-A3G interactions: Validation (AID 588379). Also: 0% is about no effect. Put shortly: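 Yellow fluorescence (Ex 488, Em 500-530) of Vif-coexpressing HeLa A3G-eYFP cells, scanned by Acumen cytometer, reports blocked A3G degradation. Cells plated at 700/well overnight at 37 deg C before compound addition, then a further overnight compound incubation at 37 deg C.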

Test [7] deals with Zika virus NS2B-NS3 protease. As to the kind of experiment: Primary screen GU AMC qHTS for Zika virus inhibitors (AID 1347154).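 Also: 0% = no-inhibitor control and -100% = no-enzyme control; nearly all actives have a fitted effect of over 70% in size.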 Put shortly: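 Fluorogenic AMC-substrate cleavage by noncovalent NS2B-NS3 protease complex (25 nM, pH 8.0 Tris buffer with Tween 20) followed for 15 minutes at room temperature (~20% conversion). Percent inhibition from ex340/em450 signal change, fitted by 4-parameter Hill equation.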

The nature of test [8]: Primary qHTS for small molecule stabilizers of the endoplasmic reticulum resident proteome: Secreted ER Calcium Modulated Protein (SERCaMP) assay (AID 1508630). Also: % is scaled to controls: 0 for no effect and ±100 for the full control effect. Put shortly:
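The SH-SY5Y reporter protocol was run at 3 concentrations up to 38.3 uM (primary) or 11 concentrations (follow-up): 16 h compound, 100 nM thapsigargin for 4 h, then extracellular luciferase luminescence.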

Test [9] can be described thus: AP1 Signaling Pathway (AID 357; active = well fitted curve in either direction with a large enough effect, not every such curve was filed as active;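 also: ME-180 reporter cells stimulated with EGF at its EC50 level; % is scaled to controls: 0 for no effect and ±100 for the full control effect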). Put shortly:
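AP-1-bla ME-180 cells, Opti-MEM + 0.5% dialyzed FBS, plated overnight 37 °C. Cpd titration + EC50 EGF, 5 h 37 °C. CCF4 2.5 h RT; ex 405, em 460/530 ratio → %activity, AC50.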

The nature of test [10]: Stat Signaling Pathway (AID 446; active = well fitted curve in either direction with a large enough effect, not every such curve was filed as active;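 also: ME-180 cervical cancer cells given 40 pM IL-6 alongside compound; SIE-controlled beta-lactamase reporter measured as 460/530 nm FRET emission ratio; % is scaled to controls: 0 for no effect and ±100 for the full control effect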). Put shortly: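 Normalization used AC90 stimulation (300 pM IL-6) and AC90 inhibition (125 nM pan-JAK inhibitor at 40 pM IL-6). The underlying signal is SIE-driven beta-lactamase in ME-180 cells after 5 h IL-6 exposure with compound.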
Test [11] addresses 3',5'-cyclic-AMP phosphodiesterase 4B (Homo sapiens) (UniProt Q07343). As to the kind of experiment: qHTS Assay for Inhibitors of PDE-IV (AID 607; active = well fitted activation curve with a large enough effect in the main read-out, with a control signal flat, not every such curve was filed as active; also: % of control where 0% means no effect). Put shortly:
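HEK293 ACTOne cells with CNG channel (1000/well), endogenous PDE4; membrane potential dye, compounds up to 22.9 uM final. Fluorescence Ex 535/Em 590; RO 20-1724 (100 uM final) as reference.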

Test [12] addresses Guanine nucleotide-binding protein G(i) subunit alpha-1 (Homo sapiens) (UniProt P63096). Put plainly: qHTS Assay for Inhibitors of RGS12 GoLoco Motif Activity (Green Fluorophore) (AID 879).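 Also: 0% = labeled peptide with Gαi1 and full inhibition = labeled peptide alone without protein; negative values mean loss of peptide binding seen as reduced polarization.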 Put shortly: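 A drop in FITC polarization marked displacement of the FITC-tagged RGS12 GoLoco peptide (10 nM) from Gαi1 (50 nM). Compounds were incubated 10 min at room temperature in Tris pH 7.5 buffer containing 150 mM NaCl, 0.1 mM GDP and 0.05% NP40; unlabeled peptide titration served as control.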

In test [13] the target is Pyruvate kinase (Leishmania mexicana) (UniProt Q27686). Put plainly: qHTS Validation Assay for Inhibitors of Leishmania Mexicana Pyruvate Kinase (AID 945).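 Also: 0% = DMSO only neutral control wells.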 Put shortly:
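An endpoint luciferase assay: 0.2 nM LmPYK E451W turns over 0.5 mM PEP with 0.1 mM ADP for 1 h at room temperature, pH 7.2, before PKLight addition. Values are normalized to DMSO-only wells.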

The target of test [14] is Pyruvate kinase PKM (Homo sapiens) (UniProt P14618). As to the kind of experiment: qHTS Assay for Activators of Human Muscle Pyruvate Kinase (AID 954; active = well fitted curve in the direction sought with a large enough effect, not every such curve was filed as active;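 also: 0% = uninhibited enzyme and -100% = no enzyme or full thiadiazolimine inhibition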). Put shortly: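 Compound pinned into substrate mix (0.5 mM PEP, 0.1 mM ADP), then 0.1 nM PKM2 added; 1 h, RT. Stop/detection luciferase reagent added, luminescence read. Normalized to no-inhibition and no-enzyme or reference-inhibitor controls.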

The target in test [15] is Alpha-galactosidase A (Homo sapiens) (UniProt P06280). Put plainly: Counterscreen for Glucocerebrosidase Inhibitors: qHTS Assay for Human alpha-Galactosidase at pH 4.5 (AID 992). Also: 0% is about no effect. Put shortly:
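Steps: enzyme (2 nM final), then compound across 0.7 nM to 77 uM, then 80 uM fluorogenic galactopyranoside substrate; incubate 20 min at room temperature; quench at pH 10; measure fluorescence at 365/440 nm.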

Test [16] addresses alpha-glucosidase (Oryza sativa, rice) (UniProt Q653V4). Put plainly: Counterscreen for Glucocerebrosidase Inhibitors: qHTS Assay for Rice alpha-Glucosidase at pH 5.0 (AID 997).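 Also: 0% = full activity with enzyme and -100% = basal without enzyme.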 Put shortly:
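Endpoint fluorogenic assay at pH 5.0: compounds (0.7 nM to 77 uM) titrated against 4 nM rice enzyme and 400 uM 4-MU-alpha-glucoside for 20 min at room temperature; NaOH/glycine stop, read ex 365/em 440 nm, Hill-fitted AC50.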

For test [17], the target named is Alpha-galactosidase (Coffea arabica) (UniProt Q42656). As to the kind of experiment: Counterscreen for Glucocerebrosidase Inhibitors: qHTS Assay for Coffee Bean alpha-Galactosidase at pH 5.9 (AID 998).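 Also: plate controls were uninhibited enzyme for no effect and no-enzyme basal signal for full effect.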 Put shortly:
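Fluorogenic 4-MU substrate hydrolysis, 80 uM substrate and 2 nM coffee bean alpha-galactosidase, pH 5.9 citrate buffer, 20 min at room temperature, then NaOH/glycine stop. Titration 0.7 nM–77 uM, normalized to no-enzyme and enzyme controls, AC50 via Hill equation.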

Test [18] has as its target Ubiquitin carboxyl-terminal hydrolase 1 (Homo sapiens) (UniProt O94782). Put plainly: Inhibitors of USP1/UAF1: Pilot qHTS (AID 504865).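 Also: rhodamine fluorescence freed from ubiquitin-rhodamine substrate followed over time; top concentration of the series differs between compounds; % is scaled to controls: 0 for no effect and ±100 for the full control effect; nearly all actives have a fitted effect of over 35% in size.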 Put shortly:
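USP1/UAF1 complex at 1 nM preincubated 15 min at room temperature with compound, then Ub-Rho substrate added at 150 nM final. Fluorescence (480/540 nm) read kinetically in 50 mM HEPES pH 7.8, 0.5 mM EDTA, 1 mM TCEP, 0.1 mg/ml BSA, 0.01% Tween-20.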

Test [19] addresses Cytochrome P450 3A4 (Homo sapiens) (UniProt P08684). As to the kind of experiment: qHTS Assay for Activators of Cytochrome P450 3A4 (AID 885). Also: nearly all actives have a fitted effect of over 65% in size. Put shortly: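 Human CYP3A4 dealkylates Luciferin-PPXE to luciferin, which luciferase detection converts to light. Substrate was at its KM (25uM), buffer 200mM KPO4, reaction 60 min at RT.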
[20] abbreviates: measured here: cell count channel max response.
Setting [21] is: measured here: lipid channel max response.

Records with an inconclusive call do not appear. Calls of active or inactive are those of the source. Unless noted, calls follow the shape of the dose curve; as a rule, active = well fitted curve in the direction sought with a large enough effect; inconclusive = small, poorly fitted or top-dose-only effect, or another doubt; inactive = no such curve, though single readings can be large; an effect the other way counts as inactive or inconclusive.

DNA dC->dU-editing enzyme APOBEC-3G (Homo sapiens), sequence (Q9HC16 whole entry, looked up): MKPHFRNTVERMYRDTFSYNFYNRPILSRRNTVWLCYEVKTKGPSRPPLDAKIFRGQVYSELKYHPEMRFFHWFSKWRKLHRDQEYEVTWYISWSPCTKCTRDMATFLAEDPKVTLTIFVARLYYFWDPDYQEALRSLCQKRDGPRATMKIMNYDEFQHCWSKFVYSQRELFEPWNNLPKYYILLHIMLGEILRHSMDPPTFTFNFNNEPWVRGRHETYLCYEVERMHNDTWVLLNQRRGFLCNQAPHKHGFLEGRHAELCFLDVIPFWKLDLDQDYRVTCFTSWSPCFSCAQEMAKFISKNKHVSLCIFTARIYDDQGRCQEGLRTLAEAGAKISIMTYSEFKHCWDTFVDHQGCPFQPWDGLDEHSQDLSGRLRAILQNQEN
Ubiquitin carboxyl-terminal hydrolase 1 (Homo sapiens), sequence (O94782 whole entry, looked up): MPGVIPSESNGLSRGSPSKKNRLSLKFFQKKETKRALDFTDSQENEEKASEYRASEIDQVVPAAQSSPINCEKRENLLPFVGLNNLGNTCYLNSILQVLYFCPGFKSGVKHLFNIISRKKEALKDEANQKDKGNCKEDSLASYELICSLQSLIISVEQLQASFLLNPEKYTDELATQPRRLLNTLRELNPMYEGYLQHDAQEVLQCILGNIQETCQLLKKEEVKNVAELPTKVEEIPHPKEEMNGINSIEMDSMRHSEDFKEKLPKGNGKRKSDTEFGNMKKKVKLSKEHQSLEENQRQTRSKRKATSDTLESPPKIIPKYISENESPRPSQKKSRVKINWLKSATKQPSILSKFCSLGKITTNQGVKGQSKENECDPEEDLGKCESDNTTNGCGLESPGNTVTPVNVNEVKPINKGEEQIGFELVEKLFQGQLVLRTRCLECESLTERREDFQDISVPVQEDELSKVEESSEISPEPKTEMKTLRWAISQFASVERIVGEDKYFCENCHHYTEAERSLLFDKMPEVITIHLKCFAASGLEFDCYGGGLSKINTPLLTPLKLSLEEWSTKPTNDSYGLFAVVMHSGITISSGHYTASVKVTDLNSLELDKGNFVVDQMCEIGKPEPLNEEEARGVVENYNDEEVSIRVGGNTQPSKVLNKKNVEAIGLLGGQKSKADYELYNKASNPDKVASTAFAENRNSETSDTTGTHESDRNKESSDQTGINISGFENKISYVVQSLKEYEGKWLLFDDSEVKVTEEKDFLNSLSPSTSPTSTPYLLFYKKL
Cytochrome P450 1A2 (Homo sapiens), sequence (P05177 whole entry, looked up): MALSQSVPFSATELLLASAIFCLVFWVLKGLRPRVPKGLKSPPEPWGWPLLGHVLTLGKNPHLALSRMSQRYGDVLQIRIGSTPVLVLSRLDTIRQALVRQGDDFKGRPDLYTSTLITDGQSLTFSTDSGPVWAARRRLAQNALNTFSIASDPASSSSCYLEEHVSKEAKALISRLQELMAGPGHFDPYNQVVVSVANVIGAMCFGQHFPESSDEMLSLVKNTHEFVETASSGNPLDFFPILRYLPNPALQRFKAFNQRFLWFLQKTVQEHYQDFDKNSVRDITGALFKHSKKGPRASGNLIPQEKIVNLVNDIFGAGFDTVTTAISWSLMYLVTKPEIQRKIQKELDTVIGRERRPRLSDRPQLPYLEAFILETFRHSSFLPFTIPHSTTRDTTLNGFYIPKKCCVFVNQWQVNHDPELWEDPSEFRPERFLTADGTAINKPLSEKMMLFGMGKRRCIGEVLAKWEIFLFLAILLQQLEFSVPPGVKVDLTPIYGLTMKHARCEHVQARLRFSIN
3',5'-cyclic-AMP phosphodiesterase 4B (Homo sapiens), sequence (Q07343 whole entry, looked up): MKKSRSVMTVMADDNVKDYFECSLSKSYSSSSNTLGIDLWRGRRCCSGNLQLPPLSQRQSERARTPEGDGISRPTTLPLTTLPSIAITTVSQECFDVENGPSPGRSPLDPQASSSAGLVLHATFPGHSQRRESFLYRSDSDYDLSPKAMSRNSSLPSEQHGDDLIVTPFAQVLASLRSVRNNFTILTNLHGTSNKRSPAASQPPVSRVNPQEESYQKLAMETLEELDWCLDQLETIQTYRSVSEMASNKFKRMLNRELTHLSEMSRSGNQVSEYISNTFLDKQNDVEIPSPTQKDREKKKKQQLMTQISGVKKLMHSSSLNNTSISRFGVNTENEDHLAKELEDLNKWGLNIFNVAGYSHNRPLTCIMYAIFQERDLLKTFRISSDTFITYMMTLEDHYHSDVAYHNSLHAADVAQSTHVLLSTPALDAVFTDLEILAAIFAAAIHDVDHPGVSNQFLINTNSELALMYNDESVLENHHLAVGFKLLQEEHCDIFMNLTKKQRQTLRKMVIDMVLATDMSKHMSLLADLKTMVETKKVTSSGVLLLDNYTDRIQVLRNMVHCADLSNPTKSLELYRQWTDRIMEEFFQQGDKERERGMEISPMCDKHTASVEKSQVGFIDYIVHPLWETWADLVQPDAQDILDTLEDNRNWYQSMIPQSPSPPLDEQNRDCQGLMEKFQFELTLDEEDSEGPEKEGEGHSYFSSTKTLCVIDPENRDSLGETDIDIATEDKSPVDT
Glucocorticoid receptor (Homo sapiens), sequence (P04150 whole entry, looked up): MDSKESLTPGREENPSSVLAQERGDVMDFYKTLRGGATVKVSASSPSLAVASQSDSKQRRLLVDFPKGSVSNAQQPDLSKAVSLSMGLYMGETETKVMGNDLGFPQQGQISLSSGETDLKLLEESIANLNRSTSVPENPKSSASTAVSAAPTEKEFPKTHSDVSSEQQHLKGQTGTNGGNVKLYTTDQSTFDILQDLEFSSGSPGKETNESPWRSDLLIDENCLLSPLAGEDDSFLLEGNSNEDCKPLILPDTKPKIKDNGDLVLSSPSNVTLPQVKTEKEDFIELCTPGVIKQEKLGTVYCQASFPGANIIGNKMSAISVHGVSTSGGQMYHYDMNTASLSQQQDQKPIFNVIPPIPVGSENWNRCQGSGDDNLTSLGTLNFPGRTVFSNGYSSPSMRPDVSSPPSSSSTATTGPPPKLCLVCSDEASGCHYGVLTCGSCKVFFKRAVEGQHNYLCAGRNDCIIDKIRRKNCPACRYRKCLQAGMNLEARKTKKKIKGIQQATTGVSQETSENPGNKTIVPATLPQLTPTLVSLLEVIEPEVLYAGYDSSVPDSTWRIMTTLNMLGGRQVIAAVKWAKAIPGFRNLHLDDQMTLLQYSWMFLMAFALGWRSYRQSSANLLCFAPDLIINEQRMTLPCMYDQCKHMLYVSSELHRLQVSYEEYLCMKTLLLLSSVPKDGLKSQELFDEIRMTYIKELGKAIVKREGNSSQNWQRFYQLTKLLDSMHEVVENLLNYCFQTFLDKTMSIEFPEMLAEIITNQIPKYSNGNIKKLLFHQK
Pyruvate kinase (Leishmania mexicana), sequence (Q27686 2-499 E452W): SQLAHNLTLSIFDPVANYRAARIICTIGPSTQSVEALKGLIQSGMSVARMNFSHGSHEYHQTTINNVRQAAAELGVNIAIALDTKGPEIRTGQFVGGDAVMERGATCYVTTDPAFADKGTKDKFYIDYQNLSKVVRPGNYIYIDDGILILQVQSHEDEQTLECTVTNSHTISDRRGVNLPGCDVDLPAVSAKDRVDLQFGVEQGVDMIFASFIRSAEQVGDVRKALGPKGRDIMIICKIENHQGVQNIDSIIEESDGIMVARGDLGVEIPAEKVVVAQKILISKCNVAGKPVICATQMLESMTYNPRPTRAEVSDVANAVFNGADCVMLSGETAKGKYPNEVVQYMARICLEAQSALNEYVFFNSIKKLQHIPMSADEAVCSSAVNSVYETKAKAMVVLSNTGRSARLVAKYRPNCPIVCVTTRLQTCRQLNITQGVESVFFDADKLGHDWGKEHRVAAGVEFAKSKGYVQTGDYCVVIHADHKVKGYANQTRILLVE
Guanine nucleotide-binding protein G(i) subunit alpha-1 (Homo sapiens), sequence (P63096 whole entry, looked up): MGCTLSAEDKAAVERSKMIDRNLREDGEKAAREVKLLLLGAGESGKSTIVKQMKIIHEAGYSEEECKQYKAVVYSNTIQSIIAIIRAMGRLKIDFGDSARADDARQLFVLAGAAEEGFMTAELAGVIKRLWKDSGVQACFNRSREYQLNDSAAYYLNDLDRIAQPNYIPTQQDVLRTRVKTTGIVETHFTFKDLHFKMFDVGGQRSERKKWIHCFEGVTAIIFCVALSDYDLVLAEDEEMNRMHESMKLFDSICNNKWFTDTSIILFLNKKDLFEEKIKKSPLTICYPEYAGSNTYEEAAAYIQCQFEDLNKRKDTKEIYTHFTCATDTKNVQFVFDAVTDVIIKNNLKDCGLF
Alpha-galactosidase (Coffea arabica), sequence (Q42656 whole entry, looked up): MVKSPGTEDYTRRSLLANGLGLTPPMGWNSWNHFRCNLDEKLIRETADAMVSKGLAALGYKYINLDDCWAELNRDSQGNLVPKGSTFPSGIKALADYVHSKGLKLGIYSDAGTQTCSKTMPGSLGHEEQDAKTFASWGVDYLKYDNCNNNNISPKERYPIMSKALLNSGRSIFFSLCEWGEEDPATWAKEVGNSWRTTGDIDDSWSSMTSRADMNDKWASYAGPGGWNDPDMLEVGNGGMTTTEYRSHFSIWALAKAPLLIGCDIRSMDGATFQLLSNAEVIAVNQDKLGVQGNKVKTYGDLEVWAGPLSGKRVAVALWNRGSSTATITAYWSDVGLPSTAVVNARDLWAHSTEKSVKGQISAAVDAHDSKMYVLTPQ
Pyruvate kinase PKM (Homo sapiens), sequence (P14618 whole entry, looked up): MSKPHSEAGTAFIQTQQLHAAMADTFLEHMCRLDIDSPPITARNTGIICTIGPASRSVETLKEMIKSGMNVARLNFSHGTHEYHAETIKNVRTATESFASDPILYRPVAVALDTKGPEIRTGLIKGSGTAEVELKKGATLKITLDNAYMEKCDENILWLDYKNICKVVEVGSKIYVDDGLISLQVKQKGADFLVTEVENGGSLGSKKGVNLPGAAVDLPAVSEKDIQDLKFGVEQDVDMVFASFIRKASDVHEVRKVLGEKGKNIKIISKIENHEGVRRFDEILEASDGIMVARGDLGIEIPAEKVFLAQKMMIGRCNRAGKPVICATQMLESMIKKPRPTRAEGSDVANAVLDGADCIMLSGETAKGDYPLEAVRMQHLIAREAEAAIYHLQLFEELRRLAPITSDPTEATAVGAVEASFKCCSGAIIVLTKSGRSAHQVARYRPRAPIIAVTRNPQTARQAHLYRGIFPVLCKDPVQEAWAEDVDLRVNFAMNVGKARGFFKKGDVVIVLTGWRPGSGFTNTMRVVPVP

Regarding `CCCN(CCC)[C@@H]1CCc2c(OC)cccc2[C@@H]1C`, the Potency is 31.6 µM (active) in test [1], > 46 µM (inactive) in [2] and > 46 µM (inactive) in test [3]. The outcome in test [4] was inactive. Besides, in test [5], the activity change, negative = inhibition is -0.226% (inactive). In addition, the max response in test [5] (setting [20]) worked out at 8.03%; in test [5] (setting [21]), 12.1%. Further, the Potency entry in test [6], in test [7] and in test [8] was “inactive” in each case.

As for `N[C@H](CCP(=O)(O)O)C(=O)O`, the call in [9], in test [10], in test [12], in test [13], in test [14] and in [15] was inactive. Moreover, the compound was called inactive in test [16] and in [17]. Also, the Potency in [2] and in test [3] was > 46 µM (inactive) each time. In addition, the Potency result in test [11], in test [18], in test [6], in test [7] and in [8] was “inactive” each time. Besides, in test [5], the activity change, negative = inhibition was 2.56% (inactive). Besides, the max response came to 21.6% in [5] (setting [20]) and 21.4% in [5] (setting [21]).

Regarding `N#CC(C#N)=Cc1ccc([N+](=O)[O-])c(O)c1`, the Potency in test [1] was 31.6 µM (active); in test [2], > 46 µM (inactive); in test [3], > 46 µM (inactive). Moreover, the call in [10], in test [4], in [12], in test [13], in [14] and in test [15] was inactive. For the same compound, the result in [16] and in test [17] was inactive. For the same compound, the Potency result in test [11], in test [19], in test [7] and in test [8] was “inactive” in each case.

`CNCCc1cnc[nH]1`: the Potency entry in test [1], in test [18], in [6], in test [7] and in test [8] was “inactive” in each case. Also, the Potency in test [2] and in [3] was > 46 µM (inactive) throughout. Besides, the activity change, negative = inhibition in [5] was 4.08% (inactive). The max response in test [5] (setting [20]) is -7.35%; in test [5] (setting [21]) it was -3.08%.

As to `Cc1nc(N)sc1CCN`, the Potency in [3] was > 46 µM (inactive). Also, the call in test [4] was inactive. The Potency entry in test [11], in [18], in test [6], in [7] and in test [8] was “inactive” each time. Moreover, in test [5], the activity change, negative = inhibition is 3.05% (inactive). Also, the results for the max response in test [5] (setting [20]) and in test [5] (setting [21]) were -8.41% and -2.18%, respectively.
